# Assay results taken from PubChem BioAssay AID1259412 (Laboratorio de Genomica e Expressao (LGE), UNICAMP, 2018).
# Experiment: alternative oxidase inhibition and growth effect – profiling panel (AID 1259412);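 note: growth monitored over 72 h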
# Conditions: AOX-dependent respiration, O2 uptake; measured here: growth, control condition; at 500 µM
row,SMILES,growth (% of control) [%]
1,O=C(Nc1cccc(OCc2ccccc2)c1)c1cccc(Cl)c1,92.6
2,Cc1cccc(C(=O)Nc2cccc(Cl)c2)c1,65.6
3,O=C(Nc1ccccc1)c1cccc(Cl)c1,91.8
4,N#Cc1cccc(C(=O)Nc2cccc(Cl)c2)c1,87.1
5,O=C(Nc1ccc(N2CCOCC2)cc1)c1cccc(I)c1,99.3
6,O=C(Nc1cccc(F)c1)c1ccccc1,92.8
7,N#Cc1cccc(C(=O)Nc2ccccc2C(N)=O)c1,85.5
8,O=C(Nc1cccc(Cl)c1)c1cccc(Cl)c1,80.2
9,NC(=O)c1ccccc1NC(=O)c1cccc(Cl)c1,68.9
10,O=C(Nc1cccc(OCc2ccccc2)c1)c1ccccc1,117
11,O=C(Nc1ccc(N2CCOCC2)cc1)c1cccc(Cl)c1,92.8
12,O=C(Nc1cccc(NC(=O)c2ccccc2)c1)c1ccccc1,103
13,O=C(Nc1cccc([N+](=O)[O-])c1)c1cccc(I)c1,95.6
14,Nc1cccc(S(=O)(=O)c2cccc(NC(=O)c3cccc(Cl)c3)c2)c1,83.7
15,O=C(Nc1ccc(N2CCOCC2)cc1)c1ccccc1,87.8
16,NC(=O)c1ccccc1NC(=O)c1ccccc1,88.6
17,Cc1cccc(C(=O)Nc2cccc(Br)c2)c1,101
18,O=C(Nc1cccc([N+](=O)[O-])c1)c1cccc(Cl)c1,90.6
19,O=C(Nc1ccccc1)c1cccc(Br)c1,91.1
20,O=C(Nc1ccc(N2CCOCC2)cc1)c1cccc(Br)c1,92.2
21,O=C(Nc1cccc(NC(=O)c2cccc(Cl)c2)c1)c1cccc(Cl)c1,114
22,Cc1cccc(C(=O)Nc2cccc(NC(=O)c3cccc(C)c3)c2)c1,118
